This is a sample that favours compounds with a hit; in the whole collection about 1.6% have one here.
KCNQ2 pot – KCNQ2 (rat) channel potentiation. CHO-K1 KCNQ2, FluxOR thallium flux fluorescence; hits give high values. B-score at 10 µM. 0.54% of 310,000 active. AID 2239;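 active means fluorescence ratio B-score at least 3 SD of library B-scores, with initial fluorescence B-score within 3 of them, cut at about 5.3 in these data; same plate scores as AID 2156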;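 further: B-score of peak minus minimum over baseline fluorescence ratio after K+ and Tl+ stimulus; positive B-score means potentiation of KCNQ2 with more thallium influx and brighter signal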
KCNQ2 inh – KCNQ2 (rat) channel inhibition; O88943; CHO-K1 KCNQ2, FluxOR thallium flux, 20 min; hits give low values; B-score at 10 µM; 1.1% of 310,000 active;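 active means fluorescence ratio B-score at most minus 3 library SDs, with starting brightness B-score within 2 library SDs, cut at about -5.5 in these data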
Kir21 conf inh – confirmation of mouse Kir2.1 potassium channel inhibitors. Tl flux remaining, % of negative control (hits give low values), % at 10 µM. 41% of 2,300 active. AID 2032. shares compounds with KCNQ2 pot. Kir2.1-expressing cells, FluxOR thallium flux fluorescence; hits give low values;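 active means Primary-screen hit whose thallium flux fell at least 3 control SD below untreated wells in both duplicates, with normal baseline fluorescence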;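 further: 0% = blank wells without stimulus and 100% = stimulated no-compound controls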
HEK293 ctr – alters thallium flux in parental HEK293 cells, Kir2.1 counter-screen; shares compounds with KCNQ2 pot; FluxOR thallium flux fluorescence; 0% = unstimulated blank wells; FluxOR signal as % of negative control (100 = no effect), % at 10 µM; 19% of 2,300 active;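 active means dye signal at least 3 control SD above or below untreated wells in both duplicates, raw fluorescence within 3, either direction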;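 further: percent is based on the flux ratio of peak minus minimum fluorescence over baseline F0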
CHO-K1 ctr – parental CHO-K1 activity in KCNQ2 potentiator counter-screen; shares compounds with KCNQ2 pot; parental CHO-K1 cells, FluxOR thallium flux fluorescence; zero = vehicle mean+3SD, 100% = vehicle-minus-blank window; activity increase over 3SD of controls, % at 10 µM; 43% of 1,200 active;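 active means signal rise of at least 3 SD above the untreated control mean, in both duplicate wells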;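 further: counter screen of KCNQ2 potentiator hits so any rise reflects channel-independent effects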
KCNQ1 sel pot – human KCNQ1 counter-target activity of KCNQ2 potentiators; shares compounds with KCNQ2 pot; CHO KCNQ1 stable, FluxOR thallium flux fluorescence; beyond 3SD, as % of vehicle-control signal; 28% of 1,200 active; activation over 3SD threshold, % at 10 µM; AID 2283;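 active means fluorescence ratio rise of at least 3 SD of vehicle wells above their mean, in both replicate wells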;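 further: 0% = vehicle mean plus 3 SD and 100% = vehicle minus unstimulated blank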
KCNQ2 pot confirm – rat KCNQ2 channel potentiator confirmation; potentiation, less the hit threshold, % at 10 µM; shares compounds with KCNQ2 pot; CHO-KCNQ2 cells, FluxOR thallium flux fluorescence; 68% of 1,200 active; AID 2287;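 active means fluorescence ratio rising 3 SD or more over the vehicle control mean in both replicates, plus primary screen hit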;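 further: peak minus minimum thallium fluorescence divided by baseline after K/Tl stimulus; 0% = vehicle mean plus 3 SD and 100% = vehicle minus unstimulated blank difference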
Kir21 spec – tests whether KCNQ2 potentiators also affect mouse Kir2.1; 2% of 1,200 active; activity over 3SD threshold, % at 10 µM; HEK293 Kir2.1, FluxOR thallium flux fluorescence; shares compounds with KCNQ2 pot; AID 2345;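 active means fluorescence ratio rise of at least 3 SD above the vehicle-control mean, seen in both replicates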;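 further: 0% = vehicle mean plus 3 SD and 100% = vehicle minus no-stimulus blank window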
KCNQ2 W236L MoA – potentiates the retigabine-insensitive rat KCNQ2 W236L mutant channel. shares compounds with KCNQ2 pot. CHO KCNQ2-W236L, automated patch clamp current. current increase over 3SD of negative controls (%), hits give high values, % at 25 µM. 10% of 940 active;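 active means current increase at least 3 SD of the untreated controls above them in both duplicate recordings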
Target sequence (O88943 whole entry W236L, looked up): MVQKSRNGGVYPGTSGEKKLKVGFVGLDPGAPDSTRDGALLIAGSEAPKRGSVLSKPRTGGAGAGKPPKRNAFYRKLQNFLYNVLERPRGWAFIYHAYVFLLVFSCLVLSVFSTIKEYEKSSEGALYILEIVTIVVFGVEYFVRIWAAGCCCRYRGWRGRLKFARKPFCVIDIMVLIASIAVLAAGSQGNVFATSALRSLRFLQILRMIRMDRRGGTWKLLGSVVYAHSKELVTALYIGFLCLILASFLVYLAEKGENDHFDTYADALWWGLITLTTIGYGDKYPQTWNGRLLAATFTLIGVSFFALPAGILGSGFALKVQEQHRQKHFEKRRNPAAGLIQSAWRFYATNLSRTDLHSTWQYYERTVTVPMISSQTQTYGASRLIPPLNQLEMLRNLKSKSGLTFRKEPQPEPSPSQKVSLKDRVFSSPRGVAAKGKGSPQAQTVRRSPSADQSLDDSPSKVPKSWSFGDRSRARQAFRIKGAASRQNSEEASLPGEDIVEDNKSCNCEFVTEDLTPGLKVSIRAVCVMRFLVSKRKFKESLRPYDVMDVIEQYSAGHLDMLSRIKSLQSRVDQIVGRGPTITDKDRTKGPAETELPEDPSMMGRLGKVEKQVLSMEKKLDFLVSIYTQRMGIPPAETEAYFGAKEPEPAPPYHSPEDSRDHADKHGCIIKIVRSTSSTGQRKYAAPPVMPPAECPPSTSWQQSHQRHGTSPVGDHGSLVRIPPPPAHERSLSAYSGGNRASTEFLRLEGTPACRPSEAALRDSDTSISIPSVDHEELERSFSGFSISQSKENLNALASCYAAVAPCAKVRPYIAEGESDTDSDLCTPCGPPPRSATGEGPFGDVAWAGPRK
* = called active by the depositor; i = inactive; · = no result shown.

SMILES	KCNQ2 pot	KCNQ2 inh	Kir21 conf inh	HEK293 ctr	others
CCCC[C@@H]1CNC(=S)N1CCCC	1.17	i	·	·
CC1(C)CC(=O)C(C(c2ccco2)C2C(=O)CC(C)(C)CC2=O)C(=O)C1	9.79*	i	i	73.5%*	CHO-K1 ctr=-39.8;KCNQ1 sel pot=-15.8;KCNQ2 pot confirm=39.7*;Kir21 spec=-37.3;KCNQ2 W236L MoA=i
CC(NC(=O)C12CC3CC(C)(CC(C)(C3)C1)C2)c1ccncc1 (stereo unspecified)	0.79	i	·	·
CCOC(=O)C(Cc1ccccc1)C(=O)NCc1cccnc1 (stereo unspecified)	0.94	i	·	·
O=C(N/N=C/c1ccc(O)c(Br)c1)c1cc2c(ccc3ccccc32)o1	·	i	·	·
O=C(NC1CC(=O)N(c2ccc(Cl)cc2)C1)N1CCN(C(=O)c2ccco2)CC1 (stereo unspecified)	0.79	i	·	·
S=c1nc[nH]c2c1cnn2-c1ccccc1	10*	i	i	162.0%*	CHO-K1 ctr=31.5*;KCNQ1 sel pot=-9.4;KCNQ2 pot confirm=2.7*;Kir21 spec=-37.0;KCNQ2 W236L MoA=i
COc1ccc(C(C)C)cc1S(=O)(=O)N1CCN(C)CC1	12.6*	i	i	i	CHO-K1 ctr=48.1*;KCNQ1 sel pot=-9.0;KCNQ2 pot confirm=-18.4;Kir21 spec=-35.7
Cc1cc(C)c(-c2cc(NC(=O)COC(=O)c3ccc(CO)cc3)n(-c3ccccc3)n2)cc1C	·	i	·	·
Cc1ccc(NC(=O)CNC(=O)c2ccco2)c(Cl)c1	·	i	·	·
CCn1c(=NC(=O)CSC(C)=O)sc2cc(F)ccc21	1.5	i	·	·
Cc1ccccc1C(=O)NC1CCN(CC(=O)Nc2ccccc2Cl)CC1	1.53	i	·	·
CCOC(=O)N1CCC(NC(=O)C2CCN(S(=O)(=O)c3ccc4c(c3)oc(=O)n4C)CC2)CC1	0.05	i	·	·
CC(=O)N1CCN(C(=O)c2ccc(S(=O)(=O)Nc3cccc(C(F)(F)F)c3)cc2)CC1	0.66	i	i	i
COc1ccc(NC(=S)N2CCC(c3ccccc3)C2)cc1 (stereo unspecified)	0.91	i	·	·
O=C(CCCc1ccccc1)Nc1ccc2c(c1)OCCO2	·	i	·	·
C/C(=N\Nc1nncc2ccccc12)c1ccc(O)cc1	0.41	i	·	·
CCOc1cc(N2CCOCC2)c(OCC)cc1NC(=O)CN1C(=O)NC(C)(C2CC2)C1=O (stereo unspecified)	·	i	·	·
CCc1cc2c3c([nH]c2cc1S(=O)(=O)N1CCC2(CC1)OCCO2)CCCC3=O	1.58	i	·	·
CC(CCc1ccccc1)NCc1cccc2ccccc12 (stereo unspecified)	·	i	19.0%*	i
COc1ccc(Cl)cc1NC(=O)CC1CCCC1	·	i	·	·
O=c1c2ccccc2nc(-c2cccc(Cl)c2)n1O	8.71*	i	i	i	CHO-K1 ctr=74.0*;KCNQ1 sel pot=-21.8;KCNQ2 pot confirm=45.5*;Kir21 spec=-25.5;KCNQ2 W236L MoA=i
COc1ccc(CCNC(=O)COc2cccc3c2OC(C)(C)C3)cc1OC	·	i	52.0%*	i
O=C(COc1ccccc1)N=C1SC2CS(=O)(=O)CC2N1c1ccccc1F (stereo unspecified)	·	i	·	·
CCc1ccccc1NC(=O)CN1CCN(CC(=O)Nc2cc(C)ccc2OC)CC1	·	i	·	·
SMILES	KCNQ2 pot	KCNQ2 inh	Kir21 conf inh	HEK293 ctr	others
NS(=O)(=O)c1cccc(NC(=O)CC(NC(=O)c2ccccc2Cl)c2ccccc2)c1 (stereo unspecified)	0.16	i	·	·
CCc1cc(C(=O)Nc2ccc(S(=O)(=O)NC3=NCCCCC3)cc2)sc1C	·	i	·	·
CCN(CC1CCCN(CCc2cccc(F)c2)C1)C(=O)c1cc2ccccc2o1 (stereo unspecified)	·	i	·	·
COc1cc(/C=C/c2ccc3cccc(O)c3n2)cc(OC)c1OC	5.31*	i	i	i	CHO-K1 ctr=8.5*;KCNQ1 sel pot=0.7*;KCNQ2 pot confirm=-11.0;Kir21 spec=-25.4
O=C(COC(=O)c1cccc(-n2cnnn2)c1)c1ccc(Br)cc1	0.82	i	·	·
CCc1ccc2[nH]c(=O)c(C(c3nnnn3Cc3ccc(OC)cc3)N3CCOCC3)cc2c1 (stereo unspecified)	·	i	·	·
O=C(NC(=S)Nc1cccc(Cl)c1N1CCCCC1)c1ccco1	8.29*	i	i	i	CHO-K1 ctr=43.9*;KCNQ1 sel pot=-10.3;KCNQ2 pot confirm=6.2*;Kir21 spec=-28.6;KCNQ2 W236L MoA=i
Clc1ccccc1OCc1nnc(-c2ccccc2Br)o1	·	i	·	·
Cc1ccc(CSc2nnc([C@@H]3CCCN3C(=O)OC(C)(C)C)o2)cc1	·	i	50.0%*	66.5%*
CC(NC(=O)CCc1ccccc1)c1ccc2c(c1)OCO2 (stereo unspecified)	8.48*	i	i	i	CHO-K1 ctr=-2.9;KCNQ1 sel pot=-8.0;KCNQ2 pot confirm=44.6*;Kir21 spec=-46.6;KCNQ2 W236L MoA=i
COc1ccc(CN2CCC(C(=O)c3ccc(Cl)cc3)CC2)cc1	0.34	i	20.5%*	i
O=C(CN1CCN(C(=O)C2CCCO2)CC1)Nc1ccc(F)cc1 (stereo unspecified)	·	i	·	·
CC(C)(C)C(=O)NC(=S)NNC(=O)c1sc2ccccc2c1Cl	11.7	i	·	·
CC1(C(=O)O)CCC(C(=O)Nc2cccc(F)c2)C1(C)C (stereo unspecified)	·	i	·	·
O=C(CCc1c[nH]c2ccccc12)OCc1cccc([N+](=O)[O-])c1	·	i	·	·
COc1ccc(F)c(CN(C)CC2CCCN(CCc3ccc(F)cc3)C2)c1 (stereo unspecified)	·	i	31.0%*	i
CC1=C(C)CC(C(=O)NC2CCN(C(C)C)CC2)C(C(=O)O)C1 (stereo unspecified)	0.46	i	·	·
Oc1ccc(CN2CCc3ccccc3C2)c2cccnc12	12.8*	i	32.5%*	i	CHO-K1 ctr=44.4*;KCNQ1 sel pot=-19.4;KCNQ2 pot confirm=1.3*;Kir21 spec=-99.8;KCNQ2 W236L MoA=i
COc1cccc(CNc2cccc3cccnc23)c1O	·	i	·	·
COc1ccc(OC)c(NC(=O)CSc2ccc(-c3cccnc3)nn2)c1	·	i	·	·
COc1ccc(OCC(=O)NNC(=O)C(=O)Nc2cc(OC)ccc2OC)cc1	11.4*	i	i	264.0%*	CHO-K1 ctr=41.8*;KCNQ1 sel pot=-5.1;KCNQ2 pot confirm=8.0*;Kir21 spec=-26.2;KCNQ2 W236L MoA=i
COCCNC(=O)/C(C#N)=C/c1ccc(O)cc1	0.47	i	·	·
O=C(NC(=S)Nc1ccccc1Cl)c1ccco1	10.6*	i	i	154.0%*	CHO-K1 ctr=-15.3;KCNQ1 sel pot=-16.8;KCNQ2 pot confirm=4.7*;Kir21 spec=-29.6;KCNQ2 W236L MoA=i
O=[N+]([O-])c1cccc(-n2cccc2/C=N/Nc2nc(N3CCCCC3)nc(N3CCCCC3)n2)c1	·	i	·	·
CC1CN(S(=O)(=O)c2ccc(C(=O)N(CCCN(C)C)c3nc4c(Cl)cccc4s3)cc2)CC(C)O1 (stereo unspecified)	·	i	·	·
CCN(Cc1ccccc1)Cc1nnnn1Cc1ccccc1	·	i	38.5%*	69.0%*
COc1ccc(S(=O)(=O)N2CCC(C(=O)N[C@@H](C)C(=O)NC3CC3)CC2)cc1	0.59	i	·	·

Screening data: PubChem, Johns Hopkins Ion Channel Center
